# According to ChEMBL document CHEMBL2218924, “A broad activity screen in support of a chemogenomic map for kinase signalling research and drug discovery” (Biochem J, 2013):
# Tests used:
# [1] = biological target: Tyrosine-protein kinase SYK (Homo sapiens) (UniProt P43405); conditions: at 1 µM
# [2] = biological target: Tyrosine-protein kinase SYK (Homo sapiens) (UniProt P43405); conditions: at 10 µM
# [3] = biological target: T1, Mitogen-activated protein kinase kinase kinase 7 (Homo sapiens) (UniProt O43318); conditions: at 1 µM
# T1 sequence (whole entry): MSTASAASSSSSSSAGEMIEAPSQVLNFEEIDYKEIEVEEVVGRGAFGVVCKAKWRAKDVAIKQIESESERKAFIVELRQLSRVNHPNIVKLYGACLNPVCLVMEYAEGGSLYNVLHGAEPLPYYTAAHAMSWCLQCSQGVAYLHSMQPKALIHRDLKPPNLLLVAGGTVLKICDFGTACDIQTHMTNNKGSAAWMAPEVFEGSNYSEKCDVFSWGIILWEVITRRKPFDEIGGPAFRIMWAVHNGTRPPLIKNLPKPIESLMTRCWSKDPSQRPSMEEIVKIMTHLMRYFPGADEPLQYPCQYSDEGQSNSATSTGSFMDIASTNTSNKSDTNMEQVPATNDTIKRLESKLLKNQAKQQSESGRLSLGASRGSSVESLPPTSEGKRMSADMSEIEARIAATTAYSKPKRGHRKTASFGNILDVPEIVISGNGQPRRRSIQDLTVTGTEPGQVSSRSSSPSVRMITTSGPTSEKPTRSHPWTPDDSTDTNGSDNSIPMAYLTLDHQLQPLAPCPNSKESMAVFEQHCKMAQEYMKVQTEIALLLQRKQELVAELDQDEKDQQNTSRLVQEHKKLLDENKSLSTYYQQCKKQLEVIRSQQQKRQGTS
# [4] = biological target: T1, Mitogen-activated protein kinase kinase kinase 7 (Homo sapiens); conditions: at 10 µM
# [5] = biological target: T2, Serine/threonine-protein kinase TAO1 (Homo sapiens) (UniProt Q7L7X3); conditions: at 1 µM
# T2 sequence (whole entry): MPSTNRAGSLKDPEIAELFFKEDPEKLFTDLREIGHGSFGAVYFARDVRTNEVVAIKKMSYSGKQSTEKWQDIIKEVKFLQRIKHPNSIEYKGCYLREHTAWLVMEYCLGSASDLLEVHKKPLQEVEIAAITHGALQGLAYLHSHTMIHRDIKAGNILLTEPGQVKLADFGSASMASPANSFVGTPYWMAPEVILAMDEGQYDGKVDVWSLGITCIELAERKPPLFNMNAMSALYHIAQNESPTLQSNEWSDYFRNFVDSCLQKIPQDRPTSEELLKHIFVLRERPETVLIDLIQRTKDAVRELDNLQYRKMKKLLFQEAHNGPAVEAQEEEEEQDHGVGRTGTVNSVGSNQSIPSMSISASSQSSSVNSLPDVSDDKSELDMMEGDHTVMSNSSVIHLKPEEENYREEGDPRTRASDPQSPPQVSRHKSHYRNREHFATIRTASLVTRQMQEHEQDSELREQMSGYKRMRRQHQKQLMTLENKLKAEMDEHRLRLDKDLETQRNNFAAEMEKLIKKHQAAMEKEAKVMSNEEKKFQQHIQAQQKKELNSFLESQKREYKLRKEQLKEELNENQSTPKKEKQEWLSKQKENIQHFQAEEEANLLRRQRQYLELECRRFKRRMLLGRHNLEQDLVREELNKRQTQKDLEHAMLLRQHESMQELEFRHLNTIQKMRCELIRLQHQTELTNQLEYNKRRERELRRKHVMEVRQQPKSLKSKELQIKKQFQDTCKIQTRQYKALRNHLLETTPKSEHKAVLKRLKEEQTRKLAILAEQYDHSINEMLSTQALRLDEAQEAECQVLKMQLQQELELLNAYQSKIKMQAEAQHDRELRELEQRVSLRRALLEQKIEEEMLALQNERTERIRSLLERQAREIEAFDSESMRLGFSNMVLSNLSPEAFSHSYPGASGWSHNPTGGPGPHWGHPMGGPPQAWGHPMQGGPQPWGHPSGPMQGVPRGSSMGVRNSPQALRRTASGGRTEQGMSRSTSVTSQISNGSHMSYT
# [6] = biological target: T2, Serine/threonine-protein kinase TAO1 (Homo sapiens); conditions: at 10 µM
# [7] = biological target: T3, Serine/threonine-protein kinase TAO3 (Homo sapiens) (UniProt Q9H2K8); conditions: at 1 µM
# T3 sequence (whole entry): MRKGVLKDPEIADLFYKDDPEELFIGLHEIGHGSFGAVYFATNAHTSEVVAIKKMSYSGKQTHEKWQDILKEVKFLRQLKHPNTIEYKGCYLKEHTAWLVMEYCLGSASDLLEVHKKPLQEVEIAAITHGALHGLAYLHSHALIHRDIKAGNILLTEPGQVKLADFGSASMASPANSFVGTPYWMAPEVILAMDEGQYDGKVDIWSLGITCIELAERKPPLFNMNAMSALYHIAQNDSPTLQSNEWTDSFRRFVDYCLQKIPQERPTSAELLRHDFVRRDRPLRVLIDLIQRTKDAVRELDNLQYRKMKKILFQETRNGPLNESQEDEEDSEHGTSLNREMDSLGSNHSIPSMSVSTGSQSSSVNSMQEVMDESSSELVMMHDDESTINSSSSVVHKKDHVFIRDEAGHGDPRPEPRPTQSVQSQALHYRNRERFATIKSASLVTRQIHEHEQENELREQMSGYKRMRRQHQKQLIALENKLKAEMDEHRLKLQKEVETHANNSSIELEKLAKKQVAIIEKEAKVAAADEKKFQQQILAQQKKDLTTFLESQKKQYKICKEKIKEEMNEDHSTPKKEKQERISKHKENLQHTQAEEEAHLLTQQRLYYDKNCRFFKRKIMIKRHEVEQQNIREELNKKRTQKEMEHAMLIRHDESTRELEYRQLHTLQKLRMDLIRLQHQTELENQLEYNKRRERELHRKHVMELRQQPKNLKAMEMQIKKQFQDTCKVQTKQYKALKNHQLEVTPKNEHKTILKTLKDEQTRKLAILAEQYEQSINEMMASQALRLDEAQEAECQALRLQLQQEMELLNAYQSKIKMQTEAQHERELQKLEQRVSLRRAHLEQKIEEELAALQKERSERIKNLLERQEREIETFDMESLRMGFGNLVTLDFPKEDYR
# [8] = biological target: T3, Serine/threonine-protein kinase TAO3 (Homo sapiens); conditions: at 10 µM
# [9] = biological target: T4, Serine/threonine-protein kinase TBK1 (Homo sapiens) (UniProt Q9UHD2); conditions: at 1 µM
# T4 sequence (whole entry): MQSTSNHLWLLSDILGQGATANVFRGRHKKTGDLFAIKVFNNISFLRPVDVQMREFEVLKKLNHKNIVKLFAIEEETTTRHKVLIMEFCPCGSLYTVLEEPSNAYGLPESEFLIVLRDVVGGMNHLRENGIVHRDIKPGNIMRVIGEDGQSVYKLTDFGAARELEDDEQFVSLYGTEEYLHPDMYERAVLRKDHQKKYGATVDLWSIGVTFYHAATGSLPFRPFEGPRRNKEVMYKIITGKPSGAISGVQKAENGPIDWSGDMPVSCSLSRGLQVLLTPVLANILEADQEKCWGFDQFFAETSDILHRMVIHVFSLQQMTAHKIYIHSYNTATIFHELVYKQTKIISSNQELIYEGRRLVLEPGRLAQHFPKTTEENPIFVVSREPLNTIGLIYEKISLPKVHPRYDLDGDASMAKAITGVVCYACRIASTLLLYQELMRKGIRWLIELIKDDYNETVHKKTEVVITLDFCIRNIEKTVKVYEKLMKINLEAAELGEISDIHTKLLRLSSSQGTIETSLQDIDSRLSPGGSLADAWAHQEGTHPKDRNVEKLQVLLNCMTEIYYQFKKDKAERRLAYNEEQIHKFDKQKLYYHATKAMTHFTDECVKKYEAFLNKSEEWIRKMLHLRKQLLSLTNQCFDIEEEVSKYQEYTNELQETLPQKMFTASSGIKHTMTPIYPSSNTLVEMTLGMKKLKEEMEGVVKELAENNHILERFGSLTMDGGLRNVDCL
# [10] = biological target: T4, Serine/threonine-protein kinase TBK1 (Homo sapiens); conditions: at 10 µM
# [11] = biological target: Serine/threonine-protein kinase 33 (Homo sapiens) (UniProt Q9BYT3); conditions: at 1 µM
# Serine/threonine-protein kinase 33 (Homo sapiens), sequence (Q9BYT3 whole entry, looked up): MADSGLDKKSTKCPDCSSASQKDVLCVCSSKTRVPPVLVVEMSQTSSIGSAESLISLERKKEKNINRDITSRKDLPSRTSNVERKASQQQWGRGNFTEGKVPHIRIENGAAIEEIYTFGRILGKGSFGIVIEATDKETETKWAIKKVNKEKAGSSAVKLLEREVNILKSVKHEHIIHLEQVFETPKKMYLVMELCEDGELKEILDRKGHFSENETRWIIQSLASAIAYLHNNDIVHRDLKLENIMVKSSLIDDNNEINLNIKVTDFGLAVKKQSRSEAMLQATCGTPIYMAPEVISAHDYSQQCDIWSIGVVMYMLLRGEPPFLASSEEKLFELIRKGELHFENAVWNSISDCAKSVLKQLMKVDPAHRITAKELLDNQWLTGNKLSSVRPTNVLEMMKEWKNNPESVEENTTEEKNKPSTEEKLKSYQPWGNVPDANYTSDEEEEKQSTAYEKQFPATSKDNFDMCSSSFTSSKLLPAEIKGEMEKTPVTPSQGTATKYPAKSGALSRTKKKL
# [12] = biological target: Serine/threonine-protein kinase 33 (Homo sapiens) (UniProt Q9BYT3); conditions: at 10 µM
# [13] = biological target: Serine/threonine-protein kinase PLK2 (Homo sapiens) (UniProt Q9NYY3); conditions: at 1 µM
# Serine/threonine-protein kinase PLK2 (Homo sapiens), sequence (Q9NYY3 whole entry, looked up): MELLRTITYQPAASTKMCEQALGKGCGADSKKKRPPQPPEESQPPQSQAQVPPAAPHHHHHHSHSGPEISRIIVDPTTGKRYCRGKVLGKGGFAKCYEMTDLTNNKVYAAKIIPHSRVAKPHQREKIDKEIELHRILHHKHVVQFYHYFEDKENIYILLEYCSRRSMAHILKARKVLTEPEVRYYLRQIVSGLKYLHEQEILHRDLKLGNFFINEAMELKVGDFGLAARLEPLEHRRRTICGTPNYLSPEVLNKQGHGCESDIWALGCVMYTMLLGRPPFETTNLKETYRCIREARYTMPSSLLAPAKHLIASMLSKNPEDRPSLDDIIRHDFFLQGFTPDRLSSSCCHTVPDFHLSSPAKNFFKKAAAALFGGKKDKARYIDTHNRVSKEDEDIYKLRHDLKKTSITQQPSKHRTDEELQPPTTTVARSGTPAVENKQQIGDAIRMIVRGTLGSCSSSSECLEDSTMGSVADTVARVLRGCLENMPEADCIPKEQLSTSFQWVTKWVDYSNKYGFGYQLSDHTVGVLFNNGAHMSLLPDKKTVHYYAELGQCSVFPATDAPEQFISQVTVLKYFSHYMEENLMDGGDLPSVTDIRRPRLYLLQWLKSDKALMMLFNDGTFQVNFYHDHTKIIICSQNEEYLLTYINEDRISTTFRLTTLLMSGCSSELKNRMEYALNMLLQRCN
# [14] = biological target: Serine/threonine-protein kinase PLK2 (Homo sapiens) (UniProt Q9NYY3); conditions: at 10 µM
# [15] = biological target: T5, Serine/threonine-protein kinase TAO2 (Homo sapiens) (UniProt Q9UL54); conditions: at 1 µM
# T5 sequence (whole entry): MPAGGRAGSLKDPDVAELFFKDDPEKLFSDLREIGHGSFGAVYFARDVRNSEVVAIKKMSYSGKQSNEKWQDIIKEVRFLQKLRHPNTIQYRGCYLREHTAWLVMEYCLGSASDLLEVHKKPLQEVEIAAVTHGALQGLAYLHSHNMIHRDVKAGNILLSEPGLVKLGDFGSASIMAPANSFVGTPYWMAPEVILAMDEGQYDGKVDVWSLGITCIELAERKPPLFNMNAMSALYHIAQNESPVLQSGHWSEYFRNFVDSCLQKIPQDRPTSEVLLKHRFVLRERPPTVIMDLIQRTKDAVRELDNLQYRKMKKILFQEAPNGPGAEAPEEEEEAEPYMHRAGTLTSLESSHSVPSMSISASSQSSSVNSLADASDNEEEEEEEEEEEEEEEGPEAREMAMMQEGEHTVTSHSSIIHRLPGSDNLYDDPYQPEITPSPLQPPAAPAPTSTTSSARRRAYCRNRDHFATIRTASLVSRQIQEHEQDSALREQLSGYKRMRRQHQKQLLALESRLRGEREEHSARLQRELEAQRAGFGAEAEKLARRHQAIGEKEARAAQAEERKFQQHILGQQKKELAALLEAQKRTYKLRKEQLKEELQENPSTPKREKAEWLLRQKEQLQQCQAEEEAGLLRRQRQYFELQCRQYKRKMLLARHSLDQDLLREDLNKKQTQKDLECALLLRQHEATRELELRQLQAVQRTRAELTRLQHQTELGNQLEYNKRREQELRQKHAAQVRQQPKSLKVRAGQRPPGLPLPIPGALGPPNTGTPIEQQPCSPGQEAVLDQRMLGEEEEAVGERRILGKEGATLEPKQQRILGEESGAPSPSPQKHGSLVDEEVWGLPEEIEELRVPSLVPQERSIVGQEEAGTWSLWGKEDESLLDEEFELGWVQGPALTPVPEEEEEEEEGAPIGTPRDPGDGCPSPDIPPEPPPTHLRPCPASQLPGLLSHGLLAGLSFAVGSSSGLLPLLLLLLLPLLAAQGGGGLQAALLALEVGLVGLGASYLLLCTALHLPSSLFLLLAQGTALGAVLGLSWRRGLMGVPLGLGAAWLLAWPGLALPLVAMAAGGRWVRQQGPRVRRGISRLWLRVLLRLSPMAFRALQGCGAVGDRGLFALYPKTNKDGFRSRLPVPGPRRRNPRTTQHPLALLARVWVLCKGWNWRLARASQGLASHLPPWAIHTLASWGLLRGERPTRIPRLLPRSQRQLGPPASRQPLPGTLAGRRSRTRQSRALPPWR
# [16] = biological target: T5, Serine/threonine-protein kinase TAO2 (Homo sapiens); conditions: at 10 µM
# [17] = biological target: T6, TGF-beta receptor type-1 (Homo sapiens) (UniProt P36897); conditions: at 1 µM
# T6 sequence (whole entry): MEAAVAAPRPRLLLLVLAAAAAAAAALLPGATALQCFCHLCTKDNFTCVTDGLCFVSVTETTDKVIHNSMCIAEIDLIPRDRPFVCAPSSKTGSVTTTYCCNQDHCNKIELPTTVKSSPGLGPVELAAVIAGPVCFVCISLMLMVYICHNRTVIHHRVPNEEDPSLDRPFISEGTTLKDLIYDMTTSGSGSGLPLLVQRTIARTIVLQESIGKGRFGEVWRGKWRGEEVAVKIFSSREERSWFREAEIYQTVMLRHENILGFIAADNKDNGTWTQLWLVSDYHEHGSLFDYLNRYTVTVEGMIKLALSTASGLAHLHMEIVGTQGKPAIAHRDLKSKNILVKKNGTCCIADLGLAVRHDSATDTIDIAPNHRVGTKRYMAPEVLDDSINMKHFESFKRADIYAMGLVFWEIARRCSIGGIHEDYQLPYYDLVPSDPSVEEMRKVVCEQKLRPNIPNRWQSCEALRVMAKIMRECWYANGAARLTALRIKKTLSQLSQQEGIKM
# [18] = biological target: T6, TGF-beta receptor type-1 (Homo sapiens); conditions: at 10 µM
# [19] = biological target: Insulin-like growth factor 1 receptor (Homo sapiens) (UniProt P08069); conditions: at 1 µM
# Insulin-like growth factor 1 receptor (Homo sapiens), sequence (P08069 31-736 limits assumed): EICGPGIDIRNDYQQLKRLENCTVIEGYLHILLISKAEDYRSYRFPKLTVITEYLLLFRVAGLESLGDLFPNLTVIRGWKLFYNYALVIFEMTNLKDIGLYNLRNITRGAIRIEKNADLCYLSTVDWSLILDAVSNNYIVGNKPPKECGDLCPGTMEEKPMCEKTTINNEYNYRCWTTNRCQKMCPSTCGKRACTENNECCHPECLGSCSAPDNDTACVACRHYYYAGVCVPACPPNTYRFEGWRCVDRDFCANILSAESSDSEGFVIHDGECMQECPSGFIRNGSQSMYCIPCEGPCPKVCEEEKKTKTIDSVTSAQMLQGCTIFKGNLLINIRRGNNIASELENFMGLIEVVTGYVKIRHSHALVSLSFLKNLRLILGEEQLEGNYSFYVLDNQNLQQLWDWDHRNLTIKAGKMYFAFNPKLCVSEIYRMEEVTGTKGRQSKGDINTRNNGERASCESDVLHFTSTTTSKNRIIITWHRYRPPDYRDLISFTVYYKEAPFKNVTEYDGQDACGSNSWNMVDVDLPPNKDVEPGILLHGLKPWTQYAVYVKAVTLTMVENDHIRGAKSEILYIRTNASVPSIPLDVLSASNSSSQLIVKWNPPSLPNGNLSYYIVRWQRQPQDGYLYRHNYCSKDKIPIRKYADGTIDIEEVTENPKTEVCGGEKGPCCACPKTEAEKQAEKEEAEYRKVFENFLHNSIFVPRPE
# Insulin-like growth factor 1 receptor (Homo sapiens), sequence (P08069 741-1367 limits assumed): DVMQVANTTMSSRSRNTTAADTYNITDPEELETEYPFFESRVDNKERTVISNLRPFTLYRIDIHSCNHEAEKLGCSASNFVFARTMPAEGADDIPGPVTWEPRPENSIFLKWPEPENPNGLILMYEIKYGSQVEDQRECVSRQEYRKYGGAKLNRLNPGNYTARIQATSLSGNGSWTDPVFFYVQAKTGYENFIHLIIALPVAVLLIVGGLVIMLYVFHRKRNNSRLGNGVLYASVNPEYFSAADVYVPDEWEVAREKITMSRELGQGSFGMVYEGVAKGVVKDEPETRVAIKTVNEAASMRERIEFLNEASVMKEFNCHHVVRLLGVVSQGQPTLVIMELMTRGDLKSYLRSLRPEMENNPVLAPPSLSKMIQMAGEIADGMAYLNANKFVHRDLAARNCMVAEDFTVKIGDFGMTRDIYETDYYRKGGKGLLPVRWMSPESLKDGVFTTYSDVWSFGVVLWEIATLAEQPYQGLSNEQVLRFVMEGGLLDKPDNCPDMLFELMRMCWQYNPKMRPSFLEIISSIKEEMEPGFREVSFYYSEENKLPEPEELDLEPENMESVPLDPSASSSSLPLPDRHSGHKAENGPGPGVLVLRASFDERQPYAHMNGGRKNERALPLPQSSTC
# [20] = biological target: Insulin-like growth factor 1 receptor (Homo sapiens) (UniProt P08069); conditions: at 10 µM
SMILES,residual activity [1],residual activity [2],residual activity [3],residual activity [4],residual activity [5],residual activity [6],residual activity [7],residual activity [8],residual activity [9],residual activity [10],residual activity [11],residual activity [12],residual activity [13],residual activity [14],residual activity [15],residual activity [16],residual activity [17],residual activity [18],residual activity [19],residual activity [20]
O=C1NC(=O)c2c1c1c3ccccc3n3c1c1c2c2ccccc2n1C1CCC3O1,90%,80%,88%,89%,75%,69%,96%,94%,54%,62%,,,,,,,,,,
O=[N+]([O-])/C=C/c1ccc2c(c1)OCO2,123%,82%,92%,90%,101%,98%,90%,100%,87%,81%,93%,89%,102%,102%,107%,81%,90%,101%,103%,91%
O=c1[nH]c2ccccc2n1C1CCN(Cc2ccc(-c3nc4cc5[nH]cnc5cc4nc3-c3ccccc3)cc2)CC1,125%,76%,97%,96%,102%,65%,93%,66%,82%,68%,100%,95%,91%,92%,101%,56%,91%,87%,98%,80%
CC(C)(C)c1cc(C=C(C#N)C#N)cc(Br)c1O,128%,,104%,103%,112%,70%,101%,97%,103%,,110%,108%,,67%,113%,103%,97%,97%,105%,104%
O=C1c2ccccc2-c2nc3nnnn3nc21,,,,,,,,,,83%,103%,100%,73%,34%,111%,103%,,,,
